Results on seven molecules are retold here after ChEMBL document CHEMBL1961873, “Compounds: GSK PKIS; Assays: Nanosyn kinase panel” (2012).

The term inhibition denotes the change of the read-out against control, counted positive when it falls.

Assay [1] deals with Glycogen synthase kinase-3 beta (Homo sapiens) (UniProt P49841). To be noted: at 1 µM.
The target in assay [2] is Homeodomain-interacting protein kinase 1 (Homo sapiens) (UniProt Q86Z02). To be noted: at 0.1 µM.
Assay [3] shares this target. To be noted: at 1 µM.
Assay [4] addresses T1, Homeodomain-interacting protein kinase 4 (Homo sapiens) (UniProt Q8NE63).
T1 sequence (whole entry): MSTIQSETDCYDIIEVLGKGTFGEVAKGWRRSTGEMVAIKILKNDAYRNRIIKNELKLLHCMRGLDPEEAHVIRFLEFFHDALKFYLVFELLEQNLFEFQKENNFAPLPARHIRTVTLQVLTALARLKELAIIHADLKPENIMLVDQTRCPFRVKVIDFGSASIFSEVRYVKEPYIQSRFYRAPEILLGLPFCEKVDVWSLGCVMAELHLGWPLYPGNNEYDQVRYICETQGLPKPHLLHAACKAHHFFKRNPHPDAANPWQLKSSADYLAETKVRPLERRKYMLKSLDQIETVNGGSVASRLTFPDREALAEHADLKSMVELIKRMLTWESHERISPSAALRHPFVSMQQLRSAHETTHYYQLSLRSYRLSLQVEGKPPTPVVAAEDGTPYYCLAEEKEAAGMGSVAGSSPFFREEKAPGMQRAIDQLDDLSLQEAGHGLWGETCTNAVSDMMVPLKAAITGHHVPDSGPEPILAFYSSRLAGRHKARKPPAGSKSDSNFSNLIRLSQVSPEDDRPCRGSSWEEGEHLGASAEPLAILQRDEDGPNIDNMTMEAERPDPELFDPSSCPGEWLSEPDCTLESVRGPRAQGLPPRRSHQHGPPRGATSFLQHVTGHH
To be noted: at 0.1 µM.

The target in assay [5] is T1, Homeodomain-interacting protein kinase 4 (Homo sapiens). To be noted: at 1 µM.
In assay [6] the target is Mitogen-activated protein kinase 1 (Homo sapiens) (UniProt P28482). To be noted: at 0.1 µM.
Assay [7] has the same target. To be noted: at 1 µM.
Assay [8] concerns the target Mitogen-activated protein kinase 3 (Homo sapiens) (UniProt P27361). To be noted: at 0.1 µM.
Assay [9] shares this target. To be noted: at 1 µM.
Assay [10] concerns the target SRSF protein kinase 3 (Homo sapiens) (UniProt Q9UPE1). To be noted: at 0.1 µM.
Assay [11] shares this target. To be noted: at 1 µM.
The target of assay [12] is Mitogen-activated protein kinase 9 (Homo sapiens) (UniProt P45984). To be noted: at 0.1 µM.
Assay [13] shares this target. To be noted: at 1 µM.
Assay [14] concerns the target Mitogen-activated protein kinase 14 (Homo sapiens) (UniProt Q16539). To be noted: at 0.1 µM.
The target is the same in assay [15]. To be noted: at 1 µM.
Assay [16] has as its target Mitogen-activated protein kinase 11 (Homo sapiens) (UniProt Q15759). To be noted: at 0.1 µM.
Assay [17] shares this target. To be noted: at 1 µM.
Assay [18] concerns the target T2, Mitogen-activated protein kinase 13 (Homo sapiens) (UniProt O15264).
T2 sequence (whole entry): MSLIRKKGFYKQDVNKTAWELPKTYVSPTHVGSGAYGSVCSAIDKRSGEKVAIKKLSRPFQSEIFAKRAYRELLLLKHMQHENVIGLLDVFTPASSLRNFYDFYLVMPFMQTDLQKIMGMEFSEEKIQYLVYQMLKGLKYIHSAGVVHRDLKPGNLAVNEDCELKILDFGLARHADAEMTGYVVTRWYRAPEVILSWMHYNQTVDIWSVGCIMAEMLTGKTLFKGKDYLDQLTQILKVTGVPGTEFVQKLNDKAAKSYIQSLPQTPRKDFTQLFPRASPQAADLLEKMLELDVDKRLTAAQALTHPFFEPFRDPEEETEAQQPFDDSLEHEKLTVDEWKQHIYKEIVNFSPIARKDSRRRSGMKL
To be noted: at 0.1 µM.

For assay [19], the target named is T2, Mitogen-activated protein kinase 13 (Homo sapiens). To be noted: at 1 µM.
In assay [20] the target is T3, Mitogen-activated protein kinase 12 (Homo sapiens) (UniProt P53778).
T3 sequence (whole entry): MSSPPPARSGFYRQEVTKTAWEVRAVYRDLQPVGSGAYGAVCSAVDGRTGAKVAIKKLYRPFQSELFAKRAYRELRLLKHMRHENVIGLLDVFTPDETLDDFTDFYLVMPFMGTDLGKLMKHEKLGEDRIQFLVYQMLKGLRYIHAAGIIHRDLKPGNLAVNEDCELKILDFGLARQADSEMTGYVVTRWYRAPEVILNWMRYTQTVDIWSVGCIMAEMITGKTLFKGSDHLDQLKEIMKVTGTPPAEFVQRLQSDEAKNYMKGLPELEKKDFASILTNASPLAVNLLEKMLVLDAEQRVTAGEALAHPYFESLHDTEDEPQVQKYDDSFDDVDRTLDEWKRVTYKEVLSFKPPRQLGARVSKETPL
To be noted: at 0.1 µM.

Sequence of Mitogen-activated protein kinase 1 (Homo sapiens) (P28482 whole entry): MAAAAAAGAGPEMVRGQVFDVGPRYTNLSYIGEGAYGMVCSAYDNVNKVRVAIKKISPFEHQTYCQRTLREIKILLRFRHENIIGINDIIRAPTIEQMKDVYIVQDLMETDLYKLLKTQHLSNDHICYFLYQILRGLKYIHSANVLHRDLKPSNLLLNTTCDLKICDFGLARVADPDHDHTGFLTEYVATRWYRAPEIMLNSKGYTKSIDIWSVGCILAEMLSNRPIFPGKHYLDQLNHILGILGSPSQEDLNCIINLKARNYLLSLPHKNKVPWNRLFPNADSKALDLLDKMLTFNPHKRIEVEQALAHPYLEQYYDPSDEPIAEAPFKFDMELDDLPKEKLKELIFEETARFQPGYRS
Sequence of Homeodomain-interacting protein kinase 1 (Homo sapiens) (Q86Z02 whole entry, looked up): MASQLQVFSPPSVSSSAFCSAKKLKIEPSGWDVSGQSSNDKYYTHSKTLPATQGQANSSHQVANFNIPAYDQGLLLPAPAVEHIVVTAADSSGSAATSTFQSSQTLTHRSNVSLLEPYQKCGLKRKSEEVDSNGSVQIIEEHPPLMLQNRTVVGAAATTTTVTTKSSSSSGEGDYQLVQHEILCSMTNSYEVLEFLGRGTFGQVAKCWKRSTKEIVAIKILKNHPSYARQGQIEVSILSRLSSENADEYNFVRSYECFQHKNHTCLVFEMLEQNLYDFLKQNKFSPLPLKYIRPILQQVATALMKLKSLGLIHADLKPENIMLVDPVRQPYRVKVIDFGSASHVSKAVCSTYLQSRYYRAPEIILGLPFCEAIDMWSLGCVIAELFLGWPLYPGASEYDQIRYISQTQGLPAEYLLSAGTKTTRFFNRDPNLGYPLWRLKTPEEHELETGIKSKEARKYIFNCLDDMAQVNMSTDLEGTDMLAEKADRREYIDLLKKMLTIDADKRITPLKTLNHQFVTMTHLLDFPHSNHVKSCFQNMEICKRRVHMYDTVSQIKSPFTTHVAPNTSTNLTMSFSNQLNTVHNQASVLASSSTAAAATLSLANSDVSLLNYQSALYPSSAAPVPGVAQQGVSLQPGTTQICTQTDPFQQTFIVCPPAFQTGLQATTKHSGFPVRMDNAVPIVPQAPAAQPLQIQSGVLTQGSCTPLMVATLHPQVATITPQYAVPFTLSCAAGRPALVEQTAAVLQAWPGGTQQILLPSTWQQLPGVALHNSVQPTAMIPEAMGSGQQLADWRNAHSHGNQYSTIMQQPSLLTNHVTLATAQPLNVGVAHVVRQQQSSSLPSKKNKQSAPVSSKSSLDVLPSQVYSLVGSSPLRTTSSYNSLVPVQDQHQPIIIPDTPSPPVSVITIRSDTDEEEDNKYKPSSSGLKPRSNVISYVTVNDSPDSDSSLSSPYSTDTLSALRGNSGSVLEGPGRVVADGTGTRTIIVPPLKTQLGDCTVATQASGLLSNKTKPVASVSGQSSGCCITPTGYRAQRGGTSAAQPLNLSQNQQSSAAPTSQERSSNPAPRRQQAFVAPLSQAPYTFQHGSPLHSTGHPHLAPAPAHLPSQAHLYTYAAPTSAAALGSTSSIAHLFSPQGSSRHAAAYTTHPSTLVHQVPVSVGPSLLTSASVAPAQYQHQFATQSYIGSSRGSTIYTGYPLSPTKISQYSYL
Sequence of Mitogen-activated protein kinase 11 (Homo sapiens) (Q15759 whole entry): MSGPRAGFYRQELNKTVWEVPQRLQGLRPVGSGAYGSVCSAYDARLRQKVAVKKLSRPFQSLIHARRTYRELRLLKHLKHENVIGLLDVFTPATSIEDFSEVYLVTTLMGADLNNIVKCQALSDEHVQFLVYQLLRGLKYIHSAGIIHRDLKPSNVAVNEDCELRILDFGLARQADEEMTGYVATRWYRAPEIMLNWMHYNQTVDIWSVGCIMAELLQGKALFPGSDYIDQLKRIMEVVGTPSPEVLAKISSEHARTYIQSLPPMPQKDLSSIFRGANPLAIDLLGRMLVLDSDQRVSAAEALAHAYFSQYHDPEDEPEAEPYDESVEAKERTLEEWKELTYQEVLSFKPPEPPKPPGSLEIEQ
Sequence of Mitogen-activated protein kinase 3 (Homo sapiens) (P27361 whole entry): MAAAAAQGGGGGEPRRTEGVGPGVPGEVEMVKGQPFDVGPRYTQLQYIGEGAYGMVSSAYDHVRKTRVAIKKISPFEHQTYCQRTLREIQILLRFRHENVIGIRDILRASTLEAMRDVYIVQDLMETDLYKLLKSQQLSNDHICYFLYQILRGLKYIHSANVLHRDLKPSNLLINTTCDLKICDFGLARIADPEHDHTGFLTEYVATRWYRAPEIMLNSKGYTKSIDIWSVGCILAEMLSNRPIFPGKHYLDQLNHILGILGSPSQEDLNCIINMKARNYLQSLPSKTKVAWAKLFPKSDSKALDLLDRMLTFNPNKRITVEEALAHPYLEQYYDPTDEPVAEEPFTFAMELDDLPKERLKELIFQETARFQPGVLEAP
Sequence of Glycogen synthase kinase-3 beta (Homo sapiens) (P49841 whole entry, looked up): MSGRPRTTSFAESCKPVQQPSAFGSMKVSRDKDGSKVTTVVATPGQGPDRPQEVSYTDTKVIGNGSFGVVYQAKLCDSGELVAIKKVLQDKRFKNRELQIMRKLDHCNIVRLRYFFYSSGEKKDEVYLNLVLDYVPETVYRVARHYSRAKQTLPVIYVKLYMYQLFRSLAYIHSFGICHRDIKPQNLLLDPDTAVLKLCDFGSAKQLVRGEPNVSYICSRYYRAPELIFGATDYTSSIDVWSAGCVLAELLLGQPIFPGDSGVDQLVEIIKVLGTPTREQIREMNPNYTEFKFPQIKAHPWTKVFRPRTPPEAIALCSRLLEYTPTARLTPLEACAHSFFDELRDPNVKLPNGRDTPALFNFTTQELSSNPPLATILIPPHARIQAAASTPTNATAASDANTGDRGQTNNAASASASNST
Sequence of SRSF protein kinase 3 (Homo sapiens) (Q9UPE1 whole entry): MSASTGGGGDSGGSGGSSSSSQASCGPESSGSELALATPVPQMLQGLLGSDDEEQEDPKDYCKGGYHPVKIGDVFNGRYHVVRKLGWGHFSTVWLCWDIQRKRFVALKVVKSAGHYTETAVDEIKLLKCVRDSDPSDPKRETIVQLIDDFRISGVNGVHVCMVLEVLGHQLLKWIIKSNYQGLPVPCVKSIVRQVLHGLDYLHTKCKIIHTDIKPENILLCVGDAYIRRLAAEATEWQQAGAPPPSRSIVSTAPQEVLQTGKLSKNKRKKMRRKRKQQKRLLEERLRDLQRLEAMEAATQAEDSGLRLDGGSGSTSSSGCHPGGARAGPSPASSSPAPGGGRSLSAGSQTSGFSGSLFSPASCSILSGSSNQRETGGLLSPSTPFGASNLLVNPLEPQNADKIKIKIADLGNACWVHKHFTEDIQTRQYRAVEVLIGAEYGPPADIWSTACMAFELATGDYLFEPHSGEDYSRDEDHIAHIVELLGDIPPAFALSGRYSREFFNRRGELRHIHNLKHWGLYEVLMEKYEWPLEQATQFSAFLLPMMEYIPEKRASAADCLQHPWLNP
Sequence of Mitogen-activated protein kinase 14 (Homo sapiens) (Q16539 whole entry): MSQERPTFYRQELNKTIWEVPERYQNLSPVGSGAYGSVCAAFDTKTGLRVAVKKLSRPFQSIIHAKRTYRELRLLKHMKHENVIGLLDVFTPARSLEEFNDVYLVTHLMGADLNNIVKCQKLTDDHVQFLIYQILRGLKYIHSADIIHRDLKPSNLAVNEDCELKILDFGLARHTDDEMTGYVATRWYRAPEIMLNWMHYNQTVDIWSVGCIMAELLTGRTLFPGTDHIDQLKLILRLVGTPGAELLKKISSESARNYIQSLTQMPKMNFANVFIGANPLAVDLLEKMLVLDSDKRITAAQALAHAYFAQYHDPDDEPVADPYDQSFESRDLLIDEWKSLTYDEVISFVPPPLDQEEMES
Sequence of Mitogen-activated protein kinase 9 (Homo sapiens) (P45984 whole entry, looked up): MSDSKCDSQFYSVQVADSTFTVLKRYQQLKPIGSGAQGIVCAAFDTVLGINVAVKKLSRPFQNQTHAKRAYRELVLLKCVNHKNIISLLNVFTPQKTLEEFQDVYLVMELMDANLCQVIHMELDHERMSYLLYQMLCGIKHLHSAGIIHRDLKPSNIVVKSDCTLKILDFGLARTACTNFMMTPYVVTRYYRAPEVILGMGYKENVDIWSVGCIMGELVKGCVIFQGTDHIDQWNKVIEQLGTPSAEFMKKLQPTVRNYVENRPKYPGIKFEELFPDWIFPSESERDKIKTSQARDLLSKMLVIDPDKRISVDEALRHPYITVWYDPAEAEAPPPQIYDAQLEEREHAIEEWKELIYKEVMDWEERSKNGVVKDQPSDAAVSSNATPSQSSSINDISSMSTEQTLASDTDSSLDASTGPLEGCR

On to `CCc1ccc(Oc2nccc(-c3c(-c4ccc(F)cc4)ncn3C3CCNCC3)n2)cc1`, for which the inhibition was 7.29% in [1]; -2.3% in assay [2]; 1.77% in assay [3]; 0.48% in assay [4]; 2.99% in [5]; 6.77% in [6]. Also, the inhibition in assay [7] stood at 11.6%; in assay [8], 5.92%; in [9] it was 8.24%; in assay [10], 3.09%; in assay [11] it was 0.07%.
Regarding `O=C1NC(=O)C(c2cccc(Cl)c2)=C1Nc1ccc(Cl)c(C(=O)O)c1`, the inhibition in assay [2] is 2.03%; in [3], 1.77%; in assay [4], 1.36%; in [5] it was 0.39%; in assay [12], 1.14%; in assay [13], 3.47%. Moreover, the inhibition in [6] was 11%; in assay [7], 5.36%; in assay [8] it was 5.36%; in assay [9], 3.9%; in assay [10], -2.79%; in [11], 0.44%. Besides, the inhibition amounted to 1.44% in assay [14]; 4.72% in assay [15]; 3.66% in [16]; 4.6% in assay [17]; 1.21% in assay [18]; 0.67% in [19]. In assay [20], the inhibition came out at 5.9%.
Take `Fc1ccc(-c2ncn(C3CCNCC3)c2-c2ccnc(Oc3ccc(Oc4ccccc4)cc3)n2)cc1`: the inhibition is 3.65% in [1]; -1.61% in assay [2]; 2.08% in assay [3]; -0.8% in assay [4]; 0.79% in assay [5]; 5.58% in assay [6]. Further, the inhibition in [7] was 9.79%; in assay [8] it was 3.67%; in assay [9], 5.57%; in assay [10], 4.51%; in assay [11], -0.81%.
On to `CCN(CC)Cc1ccc(Nc2nccc(-c3cnn4ncccc34)n2)cc1`, for which the inhibition in assay [1] was found to be 62.3%; in assay [2], 50.6%; in assay [3], 71.9%; in assay [4], 18.1%; in assay [5] it was 59%; in assay [12], 6.18%. Moreover, the inhibition in assay [13] was 30.9%; in assay [6] it was 6.89%; in assay [7], 15.8%; in assay [9] it was 7.61%; in [10], -1.94%; in assay [11] it was -0.22%. Moreover, the inhibition in assay [14] was determined as 6.95%; in assay [15], 13.1%; in assay [16], 3.23%; in assay [17] it was 4.99%; in [18], 4.71%; in assay [19], 9.25%. Moreover, the inhibition in assay [20] stood at 3.65%.
As to `C#Cc1cccc(Nc2ncnc3ccc(OCCCCNCCS(C)(=O)=O)cc23)c1`, the inhibition was 1.89% in assay [1]; -3.09% in assay [2]; -1.22% in assay [3]; 4.39% in assay [4]; 24.9% in [5]; 3.91% in assay [12]. Moreover, the inhibition is 4.58% in assay [13]; 5.06% in assay [6]; 5.46% in assay [7]; 4.38% in assay [8]; 5.78% in [9]; -1.8% in assay [10]. Besides, the inhibition is -2.44% in assay [11]; 3.36% in assay [14]; 13.9% in assay [15]; 4.69% in [16]; 7.25% in [17]; 6.43% in [18]. Moreover, the inhibition was 4.8% in [19] and 1.66% in assay [20].
For `NC(=O)c1ccc(Oc2nccc(-c3c(-c4ccc(F)cc4)ncn3C3CCNCC3)n2)cc1`, the inhibition amounted to 3.17% in [1]; 0.03% in [2]; 2.53% in assay [3]; 0.33% in assay [4]; 0.25% in assay [5]; 5.21% in assay [6]. Also, the inhibition in assay [7] is 6.64%; in assay [8], 3.78%; in assay [9], 5.38%; in [10], 1.1%; in assay [11] it was -0.11%.
As for `COc1cc(Nc2ncc3c(C)nc(-c4cccc(C(F)(F)F)c4)n3n2)cc(OC)c1OC`, the inhibition was found to be 28.1% in [1]; 4.84% in assay [2]; 26.8% in [3]; 1.83% in assay [4]; 9.08% in [5]; 0.45% in [12]. Moreover, the inhibition in assay [13] is 4.58%; in assay [6] it was 5.55%; in assay [7], 13%; in assay [8], 4.86%; in assay [9] it was 7.25%; in assay [10], -0.69%. For the same molecule, the inhibition in [11] is 3.15%; in assay [14] it was 1.25%; in [15] it was 6.99%; in assay [16] it was 3.99%; in [17] it was 8.89%; in assay [18], -0.83%. Also, the inhibition came to 1.78% in [19] and 0.21% in assay [20].
